Assay outcomes (PubChem)
An excerpt weighted towards active compounds, which were near 3.9% of everything screened.
CDK5 p35 inh: CDK5/p35 (human) kinase inhibition | inhibition, % at 10 µM | Recombinant CDK5/p35, ADP-Glo luminescence, 60 min | 330,000 compounds, 0.01% hits | Q00535+Q15078;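 active = highest replicate inhibition of at least 50% and at least 75% of replicates reaching 50%; inconclusive = only one of the two criteria met; inactive = both criteria failed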;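 also: plate controls were DMSO neutral control for no effect and GW8510 at 10 µM for full effect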
Casp6 inh: inhibitors of human caspase-6; P55212; purified caspase-6, Z-VEID-R110 cleavage fluorescence; inhibition, % at 12.5 µM; 350,000 compounds, 0.53% hits; AID 686996;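 active = mean inhibition across replicates at least about 35%, with every replicate also reaching that limit, limit read from the data; inconclusive = only one of the two criteria met; inactive = neither criterion met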;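 also: 0% = median of neutral control wells and 100% = no fluorescence left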
Glyco luc inh: blocks N-linked glycosylation in D54 reporter cells; AID 588692; 360,000 compounds, 0.23% hits; D54 ERlucT glycosylation luciferase reporter, 24 h; percent of 100 nM tunicamycin response; reporter increase, % at 12.5 µM;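 active = mean luciferase reporter signal, scaled so untreated is 0 and the glycosylation-blocking control 100, at or above a set limit in every replicate; inconclusive = mean reaches the limit but not every replicate does; inactive = mean below the limit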;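 also: luciferase carries N-glycosylation sites so blocking glycosylation raises the light; 0% = median of neutral control wells and 100% = median of 100 nM tunicamycin wells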
NSD2 inh: blocks human histone methyltransferase NSD2; inhibition, % at 12.5 µM; AID 743445; 310,000 compounds, 0.54% hits; NSD2 peptide methylation, AlphaScreen, 120 min; in the data active = inhibition above about 50%
Target sequence (O96028 whole entry, looked up): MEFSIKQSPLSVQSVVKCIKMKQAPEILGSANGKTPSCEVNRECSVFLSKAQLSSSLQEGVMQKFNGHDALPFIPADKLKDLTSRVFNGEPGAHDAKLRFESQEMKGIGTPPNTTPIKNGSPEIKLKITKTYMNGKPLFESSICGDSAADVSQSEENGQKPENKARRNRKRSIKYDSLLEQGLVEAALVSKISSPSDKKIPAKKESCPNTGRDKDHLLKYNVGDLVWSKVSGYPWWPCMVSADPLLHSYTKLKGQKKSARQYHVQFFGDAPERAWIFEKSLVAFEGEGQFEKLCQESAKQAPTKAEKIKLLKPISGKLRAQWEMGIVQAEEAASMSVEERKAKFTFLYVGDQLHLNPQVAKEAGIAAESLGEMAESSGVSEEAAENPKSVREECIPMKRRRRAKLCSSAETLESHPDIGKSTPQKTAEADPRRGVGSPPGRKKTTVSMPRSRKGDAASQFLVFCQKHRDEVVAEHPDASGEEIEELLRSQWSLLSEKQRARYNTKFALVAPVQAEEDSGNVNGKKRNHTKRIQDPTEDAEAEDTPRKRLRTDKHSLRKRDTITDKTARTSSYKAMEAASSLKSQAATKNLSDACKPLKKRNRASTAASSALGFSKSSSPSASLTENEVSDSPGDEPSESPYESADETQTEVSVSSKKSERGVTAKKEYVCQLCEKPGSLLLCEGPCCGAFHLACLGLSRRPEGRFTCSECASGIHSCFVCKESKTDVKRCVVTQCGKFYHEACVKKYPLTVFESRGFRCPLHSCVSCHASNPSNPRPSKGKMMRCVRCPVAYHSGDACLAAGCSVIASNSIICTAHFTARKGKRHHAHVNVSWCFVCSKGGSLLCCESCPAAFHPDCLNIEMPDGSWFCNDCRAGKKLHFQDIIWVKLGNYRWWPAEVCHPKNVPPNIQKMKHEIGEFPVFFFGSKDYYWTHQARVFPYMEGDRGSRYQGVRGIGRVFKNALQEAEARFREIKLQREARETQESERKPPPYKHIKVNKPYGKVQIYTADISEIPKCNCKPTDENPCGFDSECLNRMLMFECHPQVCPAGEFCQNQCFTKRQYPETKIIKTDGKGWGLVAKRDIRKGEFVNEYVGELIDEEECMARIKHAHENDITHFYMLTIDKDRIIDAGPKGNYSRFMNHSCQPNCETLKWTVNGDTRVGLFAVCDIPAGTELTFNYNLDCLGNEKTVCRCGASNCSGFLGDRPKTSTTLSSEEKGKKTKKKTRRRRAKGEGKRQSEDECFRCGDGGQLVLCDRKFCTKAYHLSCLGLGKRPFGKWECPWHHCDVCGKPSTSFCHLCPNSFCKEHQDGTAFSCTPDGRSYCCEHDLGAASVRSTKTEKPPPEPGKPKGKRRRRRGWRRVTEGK
SUMO Mot1 rescue: SUMOylation pathway inhibition by Mot1-301 growth rescue; growth rescue, % at 18.8 µM; S. cerevisiae Mot1-301 growth rescue, ATP luminescence, 38.5C; percent above DMSO median, 100 means doubled; AID 2716; 320,000 compounds, 1% hits;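 active = every valid replicate shows activation above 250% relative to neutral control wells; inactive = the rest, any valid replicate at or below 250%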;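 also: OY570 slx delta 5 strain wells were the positive control but not used for scaling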
ALR H2O2 inh: human ALR oxidase inhibition via reduced H2O2. AID 485317. inhibition, % (test concentration not listed). purified ALR, DTT oxidation, H2O2 HRP-luminol luminescence. 290,000 compounds, 3.8% hits;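 active = mean replicate inhibition above about 79%, with every replicate also reaching it, limit read from the data; inconclusive = only one of the two criteria met; inactive = mean below limit and not every replicate reaching it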
Mot1 SUMO dose: yeast SUMO pathway inhibition in dose response | shares compounds with SUMO Mot1 rescue | S. cerevisiae Mot1-301 galactose growth, ATP luminescence, 24 h; -100 = growth of slx-deleted rescue strain | growth activity, percent, % at 42 µM | 2,300 tested, under 10 active;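 active = Signal drops as the depositor expects, and the fitted half-maximal dose is no more than ten times the top valid tested dose; inconclusive = Poor fit, or a flat curve whose signal drops by 30% to 70%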;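 also: more negative values mean stronger growth rescue toward the control strain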
* hit, by the source's call; ? = inconclusive; . = not tested or not shown; + = active, no number.

SMILES	CDK5 p35 inh	Casp6 inh	Glyco luc inh	NSD2 inh	SUMO Mot1 rescue	ALR H2O2 inh	Mot1 SUMO dose
CCC(C)(C(=O)NC1CCCC1)N(C(=O)c1ccccn1)c1ccc(C)cc1 (configuration not stated)	2	.	0	-3	653*	11	0
CN(Cc1cccnc1)Cc1cn[nH]c1-c1ccc(-c2ccccc2)cc1	2	-4	-4	18	791*	.	0
CC(=O)c1cccc(CN2CCCC(N3CCN(c4ccccc4F)CC3)C2)c1 (configuration not stated)	2	-1	0	1	796*	.	0
CC(C)c1cn(CC[C@H]2CC[C@H](NS(=O)(=O)c3ccc(F)cc3)[C@@H](CO)O2)nn1	.	0	.	.	.	.	.
Cc1ccc(S(=O)(=O)Nc2ccc3c(c2)C(=O)N([C@@H](C)CO)C[C@@H](C)[C@@H](CN(C)S(C)(=O)=O)OCCCC[C@@H](C)O3)cc1	.	-1	.	.	.	.	.
Cc1nc2c3ccccc3nc(NNC(=O)CCC(=O)N3CCN(c4ccccc4)CC3)n2n1	1	5	2	-1	11	34	.
O=C(C[C@@H]1C[C@H]2c3cc(NC(=O)c4ccc5c(c4)OCO5)ccc3O[C@H]2[C@H](CO)O1)NCc1cccnc1	.	2	.	.	.	.	.
O=C(NCCNC(=O)c1ccccn1)c1ccc(Cl)cc1	-6	1	0	-1	-1	2	.
COC(=O)C[C@H]1CC[C@H]2[C@@H](COc3ccc(NC(=O)c4cncs4)cc3C(=O)N2C)O1	.	2	.	.	.	.	.
O=C1C2C(c3ccccc3)CC=CC2[C@H](c2ccc3ccccc3c2)N1Cc1ccccc1 (some centres not stated)	0	2	13	.	508*	.	-1
COc1ccc(N2C(=O)CSC2c2cccc(OC)c2OC)cc1 (configuration not stated)	-2	.	-1	-2	-13	-2	.
CCN(CC)c1ccc(C(=C2C=CC(=[N+](CC)CC)C=C2)c2ccccc2)cc1	9	3	-23	27	.	.	.
O=C(CSc1cccc2cccnc12)Nc1cc(C(=O)O)cc(C(=O)O)c1	-1	4	0	6	577*	-8	1
COc1cc(C)ccc1OCCCOc1ccccc1Br	0	.	-1	-4	+	1	0
CCC1(CC)NC(=O)N(CC(=O)N2N=C(c3ccc(Cl)cc3)CC2c2ccco2)C1=O (configuration not stated)	0	2	4	2	581*	0	0
Cc1nc2ccccn2c1C(=O)NNC(=O)Nc1ccccc1	0	-1	0	0	1	28	.
COc1cccc(-c2ccc3c(c2)[C@@H]2[C@@H](CCN2C(=O)Cc2ccccc2)[C@H](CO)N3)c1	.	-1	.	.	.	.	.
O=c1[nH]c(=O)n(C2CCCO2)cc1Br (configuration not stated)	2	.	3	-2	678*	-30	1
COCC(=O)Nc1ccc2c(c1)C(=O)N(C)C[C@H](OC)[C@@H](C)CN(C(=O)CC1CC1)[C@@H](C)CO2	.	-2	.	.	.	.	.
C[C@@H]1CN([C@@H](C)CO)C(=O)CCCn2cc(nn2)CO[C@H]1CN(C)CC1CCCCC1	.	1	.	.	.	.	.
O=C(NNc1ccccc1)C(CCO)C(=O)NNc1ccccc1	1	4	2	-1	404*	98*	0
COc1ccc(/C=C2/SC(=O)N(NS(=O)(=O)c3ccccc3)C2=S)cc1OC	-1	8	0	17	375*	-7	-2
CN(C)CCCN1C(=O)c2cc3ccccc3cc2C1=O	0	4	2	4	-16	-31	.
CCCCN(C(=O)CCC(=O)O)C1CC(=O)N(c2ccc(OCCC)cc2)C1=O (configuration not stated)	0	.	0	5	4	-1	.
Cc1noc(C)c1NC(=O)Nc1cccc2c1O[C@H](CN(C)Cc1ccc3c(c1)OCO3)[C@@H](C)CN([C@@H](C)CO)C2=O	.	3	.	.	.	.	.
SMILES	CDK5 p35 inh	Casp6 inh	Glyco luc inh	NSD2 inh	SUMO Mot1 rescue	ALR H2O2 inh	Mot1 SUMO dose
S=c1[nH]nc(-c2ccc(Cl)cc2Cl)n1-c1ccc2c(c1)OCCO2	3	0	1	0	-3	69	.
CCN(C(=O)COC(=O)c1c(-c2ccccc2)noc1C)c1c(N)n(Cc2ccccc2)c(=O)[nH]c1=O	1	1	2	-3	413*	1	0
Fc1ccc2nc(C3CCN(Cc4nc(CC5CC5)no4)CC3)[nH]c2c1	-1	-2	2	1	460*	27	0
O=C(C[n+]1ccc(C(=O)N/N=C/c2ccc(Cl)cc2Cl)cc1)c1ccccc1	3	.	4	9	712*	-15	0
O=C(OCC(=O)N1CCN(C(=O)c2ccco2)CC1)c1ccc(Cl)cc1	0	0	0	-2	11	.	.
CC(=O)c1ccc(C(=O)N2CCCC(N3CCN(c4ccc(F)cc4)CC3)C2)s1 (configuration not stated)	1	-3	0	-1	508*	.	0
C[C@@H]1CN([C@@H](C)CO)C(=O)c2cc(NC(=O)CCCN(C)C)ccc2O[C@@H]1CN(C)Cc1ccc2c(c1)OCO2	.	-1	.	.	.	.	.
COc1cc(NC(=O)CCN2CCN(Cc3ccccc3)CC2)cc(OC)c1	-3	.	-1	-1	696*	-4	0
CN(C(=O)c1ccc(-c2nn(C)c(=O)c3ccccc23)cc1)C1CCCCC1	1	-2	2	8	736*	2	0
CCCCNC(=O)c1nc(-c2cccs2)oc1-c1ccc(Cl)cc1	.	-1	.	.	.	.	.
CCOC(=O)C1CCCN(C(=O)/C=C/c2ccc(Cl)cc2)C1 (configuration not stated)	1	1	1	-1	420*	-1	-1
C=C(C)Cn1c(N)cc(=O)nc1SCC(=O)Nc1cccc(C(F)(F)F)c1	1	0	3	-1	413*	97*	0
COCC(=O)N(C)C[C@@H]1Oc2ncc(C#CC(C)(C)O)cc2C(=O)N([C@H](C)CO)C[C@@H]1C	.	-2	.	.	.	.	.
CCN(CC)C(=O)CSc1nnc(SCc2ccc(Cl)cc2)s1	0	.	-3	.	510*	-3	0
CCc1ccccc1NC(=O)N[C@@H](C)C(=O)OC	1	.	-1	-2	650*	3	0
O=C(NCC[C@@H]1CC[C@@H](NS(=O)(=O)c2cccc(F)c2)[C@@H](CO)O1)C1CCC1	.	-1	.	.	.	.	.
CCc1ccc(-c2nc(SCC(=O)N3CCOCC3)n[nH]2)cc1	1	3	2	40	527*	-3	1
Cc1ccccc1OCC(=O)Nc1cccc(C(=O)O)c1	-2	5	-17	-3	.	.	.
